Results as given in the supplement of paper PMC4166925.
± gives the standard deviation of the averaged measurements. In all, about 33,000 sequences were measured (“E-score (dimensionless, -0.5 to 0.5)”: median about -0.046, highest 2% from about 0.36 on). This excerpt belongs to a sample that is enriched for the highest values.

Tested on: T1, SpTbr T-box DNA-binding domain (GST fusion)
T1 sequence: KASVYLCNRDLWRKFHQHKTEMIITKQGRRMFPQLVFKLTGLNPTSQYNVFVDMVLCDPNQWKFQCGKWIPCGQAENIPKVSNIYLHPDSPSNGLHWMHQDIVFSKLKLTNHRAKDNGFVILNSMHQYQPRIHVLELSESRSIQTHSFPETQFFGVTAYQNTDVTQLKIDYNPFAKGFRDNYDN
Assay: PBM E-score of 8-mer (E-score (dimensionless, -0.5 to 0.5)); Tbr is Tbrain of the sea star Patiria miniata (Pm) or the sea urchin Strongylocentrotus purpuratus (Sp); higher = stronger binding preference
Conditions: the construct has about 5 more residues each side
How it was run: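 Primer extension turned Universal Agilent oligonucleotide arrays double-stranded. They were incubated with 200 nM protein in PBS (pH 7.5); the protein was a GST-fused Tbr T-box DNA-binding domain expressed in BL21 E. coli at 20 °C and purified on glutathione. Every ungapped 8-mer was scored from the scanned, quantified probe intensities, and the Universal PBM Analysis Suite gave each an enrichment E-score averaged over duplicate arrays.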

In order of falling “PBM E-score of 8-mer” value:
1. AGGTGCTA  0.4822 ± 0.0033
2. AGGCGCGA  0.471 ± 0.0037
3. CACACACC  0.454 ± 0.013
4. GTGACAAC  0.4467 ± 0.0025
5. CCCACACC  0.438 ± 0.033
6. AGGTGCGG  0.429 ± 0.025
7. GCTCGCAC  0.4252 ± 0.0014
8. AGGTGCTG  0.4215 ± 0.0039
9. GGGCGCGA  0.422 ± 0.031
10. GCCACACC  0.421 ± 0.036
11. ACACTTCC  0.417 ± 0.016
12. AGGTGCAA  0.414 ± 0.005
13. CACCTTAC  0.413 ± 0.017
14. ACACTTCA  0.412 ± 0.0084
15. AGGCGCTA  0.41 ± 0.023
16. ACACTTCG  0.409 ± 0.0085
17. CACCTAGC  0.40555 ± 0.00015
18. GACACCCC  0.405 ± 0.026
19. GTGACACA  0.403 ± 0.0044
20. CACCTTAG  0.401 ± 0.04
21. AACACCCT  0.4 ± 0.0049
22. GGGTGCTA  0.397 ± 0.0085
23. CCTCGCAC  0.396 ± 0.032
24. ACTCGCAC  0.394 ± 0.035
25. CACCTAGG  0.392 ± 0.012
26. AACACCCC  0.39126 ± 9.9e-05
27. CACCTTAA  0.387 ± 0.004
28. TGTCGACA  0.384 ± 0.01
29. ACACTTCT  0.383 ± 0.035
30. GTGACAAA  0.38303 ± 5.7e-05
31. AACACCAT  0.377 ± 0.021
32. GACACCCA  0.374 ± 0.032
33. AGGCGAGA  0.373 ± 0.012
34. AGGCGACA  0.37 ± 0.013
35. ACCACACC  0.369 ± 0.029
36. GCGACAAC  0.369 ± 0.007
37. CTGACACA  0.356 ± 0.022
38. AACACCAA  0.356 ± 0.012
39. GGTGTAGA  0.35 ± 0.009
40. GCCACACA  0.335 ± 0.0096
41. ATGTGCTA  0.328 ± 0.024
42. GCACTTCC  0.326 ± 0.017
43. AACACACC  0.326 ± 0.0067
44. GACACACC  0.321 ± 0.016
45. CGGCGCGA  0.3178 ± 0.00058
46. GGGCGCTA  0.314 ± 0.014
47. AGGTGCGC  0.3101 ± 0.0015
48. AGGCGACG  0.301 ± 0.066
49. CACCTAGA  0.294 ± 0.073
50. AACACCCA  0.293 ± 0.035
51. AGGCGCGG  0.291 ± 0.017
52. AAGTGCGG  0.273 ± 0.027
53. GGGTGCAA  0.271 ± 0.017
54. GTGTGCTA  0.268 ± 0.025
55. TATTCTCA  0.264 ± 0.061
56. ACCACACG  0.26 ± 0.039
57. CTGACAAC  0.259 ± 0.018
58. CGGTGCTA  0.258 ± 0.035
59. CGTCGACA  0.251 ± 0.031
60. ACCACACA  0.248 ± 0.037
61. ATCACCCC  0.232 ± 0.013
62. GCGAATAC  0.228 ± 0.018
63. ACGACAAC  0.2279 ± 0.0012
64. GCTCGCAA  0.224 ± 0.021
65. GGGCGAGA  0.222 ± 0.0041
66. ATGACAAC  0.222 ± 0.017
67. GGCACCCC  0.22 ± 0.003
68. TGGTGCAA  0.214 ± 0.0077
69. GCGTGCTA  0.21 ± 0.019
70. ACATATTC  0.203 ± 0.049
71. AGCACCCT  0.202 ± 0.025
72. CCCACACA  0.199 ± 0.038
73. CCACTTCG  0.193 ± 0.017
74. GAATAGCA  0.189 ± 0.0036
75. AGGCGCGC  0.185 ± 0.039
76. GCCACCCC  0.181 ± 0.081
77. AGTCGACA  0.179 ± 0.051
78. GGCACCCA  0.173 ± 0.021
79. CCGCTACC  0.162 ± 0.04
80. ATGTGCTG  0.161 ± 0.0054
81. CCGACAAC  0.159 ± 0.048
82. CGGCGCTA  0.152 ± 0.019
83. TCACTTCA  0.151 ± 0.018
84. CCCACACG  0.15 ± 0.1
85. GAGACACA  0.15 ± 0.01
86. GACTGTCA  0.144 ± 0.037
87. CAGAGTCG  0.144 ± 0.077
88. CACAACCA  0.133 ± 0.025
89. CCTCGCAG  0.128 ± 0.0015
90. CCAAGAGG  0.12 ± 0.0026
91. GATATAGC  0.118 ± 0.023
92. CCACTTCA  0.108 ± 0.019
93. ACCACCAT  0.108 ± 0.082
94. CGCACTGC  0.104 ± 0.0094
95. CCTCGCAA  0.102 ± 0.077
96. AGATCTCA  0.098 ± 0.054
97. CCTCCTCA  0.0831 ± 0.027
98. AACCTTAC  0.0738 ± 0.012
99. AGGTAGCA  0.0725 ± 0.016
100. CCACTTCC  0.072 ± 0.0026
101. AAGTTAAA  0.0719 ± 0.053
102. AAGTTTCT  0.0712 ± 0.037
103. CAAAAAGC  0.0694 ± 0.065
104. GACAATCC  0.0693 ± 0.021
105. GACATTGC  0.0656 ± 0.018
106. GTCGCGTA  0.0514 ± 0.011
107. CAGCCGGA  0.05 ± 0.018
108. CCTATCGA  0.042 ± 0.12
109. CCAGTCAC  0.0388 ± 0.0065
110. CTGACAAA  0.0345 ± 0.084
111. ACTCGCAG  0.0332 ± 0.026
112. GTGGTGCA  0.0312 ± 0.0088
113. ACGGTTAT  0.0286 ± 0.041
114. GCCACCCA  0.0264 ± 0.086
115. GTTTACGA  0.0241 ± 0.021
116. CGATCAGC  0.0172 ± 0.057
117. ACCACCCT  0.0155 ± 0.074
118. CCGTTAGG  0.0143 ± 0.029
119. AGCCGTCG  0.0127 ± 0.019
120. AGGTGCTC  0.012 ± 0.081
121. AGGCGACC  0.012 ± 0.083
122. ATGTTTTG  0.00867 ± 0.052
123. AGTTGTTC  0.00852 ± 0.024
124. GCCACAGC  0.00288 ± 0.017
125. AAACTTCG  -0.00264 ± 0.024
126. ACTCGCAT  -0.00696 ± 0.059
127. AGTAGGAG  -0.00869 ± 0.02
128. CTAGATAA  -0.00975 ± 0.025
129. AACCTAGC  -0.0309 ± 0.0034
130. AACCTAGG  -0.0376 ± 0.091
131. ACCACAAT  -0.0442 ± 0.058
132. GCAAACCC  -0.0464 ± 0.01
133. CCCCTAGG  -0.0502 ± 0.012
134. GGGGGCGA  -0.0505 ± 0.016
135. ATGACAAA  -0.0554 ± 0.028
136. CATCCTGG  -0.0597 ± 0.01
137. CCCACGTA  -0.0631 ± 0.1
138. CACCATAC  -0.065 ± 0.011
139. CTCGAGAC  -0.0685 ± 0.051
140. TACTTCGA  -0.0694 ± 0.013
141. AGACTCTC  -0.0738 ± 0.045
142. AAGGGTAA  -0.088 ± 0.0016
143. TAGACAGA  -0.0941 ± 0.02
144. ACCGTCTA  -0.0953 ± 0.012
145. ACTCGTAC  -0.0977 ± 0.07
146. TAAATGTA  -0.0999 ± 0.021
147. AAGAAGTA  -0.119 ± 0.082
148. GCATAGAA  -0.126 ± 0.09
149. ACTAAATA  -0.131 ± 0.019
150. AAACAGAT  -0.136 ± 0.01
151. AACCTTAG  -0.144 ± 0.086
152. AAACTTCT  -0.146 ± 0.1
153. AGACTCGA  -0.158 ± 0.006
154. CAGGCCTC  -0.159 ± 0.029
155. ACCGGTAC  -0.1754 ± 0.0017
156. TCTCAAAA  -0.176 ± 0.025
157. ATCAAATA  -0.182 ± 0.015
158. CCCCTTAG  -0.184 ± 0.068
159. GGAATGCC  -0.187 ± 0.06
160. AATTGGAC  -0.187 ± 0.049
161. GACCTTAA  -0.188 ± 0.0048
162. ATGCGGGA  -0.193 ± 0.03
163. GCTCGCCC  -0.196 ± 0.039
164. GGAGCTGA  -0.203 ± 0.042
165. CCGGCCAA  -0.208 ± 0.042
166. AACCTTAA  -0.218 ± 0.046
167. ACTCTTCT  -0.224 ± 0.0037
168. AGGCGAGC  -0.233 ± 0.11
169. TAAGAGCA  -0.252 ± 0.049
170. GCAGTGGA  -0.261 ± 0.065
171. AGAAGACT  -0.285 ± 0.046
172. GACCTTAC  -0.286 ± 0.0076
173. ATGCCTGC  -0.295 ± 0.061
174. CGAAAACC  -0.297 ± 0.0092
